High-throughput results from PubChem.
The list is not random: actives were taken first. Their share in the collection is about 7.3%.
NPC1 prom act = activators of NPC1 promoter | Huh7 NPC1 promoter luciferase reporter, 24 h | Potency, µM (titrated, usually from 9.22 µM), hits mostly activators | hit rate 2.4% among 320,000 | AID 485313; note: nearly all actives have a fitted effect of over 60% in size
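Huh7 reporter cells (NPC1 promoter driving luciferase) are dosed with compound for 24 h at 37 °C, 5% CO2; luciferase detection reagent is then added and luminescence measured after 10 min at ambient temperature.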
KinaseGlo FLuc = counter-screen: inhibitors of Kinase-Glo firefly luciferase | hit rate 0.28% among 200,000 | Potency, µM (doses to about 38.3 µM), hits mostly inhibitors | Kinase-Glo luciferase, ATP luminescence, 8 min; note: nearly all actives have a fitted effect of over 60% in size
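Light output from Kinase-Glo luciferase with luciferin and 10 uM ATP in 50 mM imidazole pH 7.2, KCl, MgCl2, Tween 20, BSA; compound pin-delivered, 8-min ambient incubation, then luminescence read.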
ELG1 genotoxic = genotoxicity induction in ELG1-luciferase HEK293T cells; HEK293T ELG1-luciferase reporter, luminescence, 16 h; hit rate 1.3% among 330,000; Potency, µM (series often up to 46 µM), usual class: activators; note: nearly all actives have a fitted effect of over 60% in size
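After overnight (16 hr) compound treatment at 37 °C, ELG1-luciferase HEK293T cells were lysed with ONE-Glo; luminescence quantified 30 min later at room temperature.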
FLuc modulator = inhibits or activates purified firefly luciferase, miR-21 counter-screen | P08659 | AID 588342 | hit rate 6.9% among 360,000 | Potency, µM (titrated, usually from 57.5 µM), most hits filed as inhibitors | purified FLuc, Km substrates, luminescence inhibition; note: nearly all actives have a fitted effect of over 55% in size
Target sequence (P08659 whole entry, looked up): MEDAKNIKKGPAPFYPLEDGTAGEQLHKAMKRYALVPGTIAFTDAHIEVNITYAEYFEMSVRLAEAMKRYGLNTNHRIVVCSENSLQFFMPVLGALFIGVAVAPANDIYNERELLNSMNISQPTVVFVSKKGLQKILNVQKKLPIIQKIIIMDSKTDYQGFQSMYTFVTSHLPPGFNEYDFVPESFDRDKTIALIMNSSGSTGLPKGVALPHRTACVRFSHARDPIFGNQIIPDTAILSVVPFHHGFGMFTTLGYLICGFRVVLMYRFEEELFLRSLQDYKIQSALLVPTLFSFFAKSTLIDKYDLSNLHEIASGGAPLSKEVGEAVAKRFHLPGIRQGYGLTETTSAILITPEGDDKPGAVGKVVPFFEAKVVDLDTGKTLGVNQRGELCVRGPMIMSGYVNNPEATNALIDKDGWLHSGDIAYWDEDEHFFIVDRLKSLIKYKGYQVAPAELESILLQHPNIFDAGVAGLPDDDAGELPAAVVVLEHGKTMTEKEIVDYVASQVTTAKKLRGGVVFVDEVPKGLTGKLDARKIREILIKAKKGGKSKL
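Purified P. pyralis luciferase, 10 nM final, with Km-level 10 uM D-luciferin and 10 uM ATP in 50 mM Tris acetate pH 7.5, 10 mM Mg acetate, 0.01% Tween-20, 0.05% BSA; 6-point qHTS titration about 60 µM downward; luminescence read.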
Rab9 promoter act = Rab9 promoter activation; Huh7 Rab9 promoter-luciferase reporter, luminescence, 24 h; Potency, µM (titrated, usually from 9.22 µM), most hits filed as activators; hit rate 2.8% among 320,000; AID 485297; note: nearly all actives have a fitted effect of over 60% in size
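Huh7 reporter line, Rab9 promoter upstream of luciferase. Compound exposure 24 h at 37 °C in reduced-serum medium with 10% FBS. Read-out: luminescence.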
SMN2 splice enh = enhancers of SMN2 splice variant expression. HEK293 SMN2-luciferase splicing reporter, luminescence, 30-36 h. Potency, µM (titrated, usually from 46.1 µM), most hits filed as activators. hit rate 2.8% among 210,000. AID 1458; note: nearly all actives have a fitted effect of over 55% in size
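HEK293 cells carry an SMN2 […]–luciferase reporter in which exon 7 inclusion puts luciferase in frame. Cells were plated 10-12 h before compound addition, then incubated 30-36 h at 37C. ONE-Glo luminescence was read; sodium butyrate at 4.5 mM final served as control.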
A number is an active result; . = inactive; ? = inconclusive; / = no result shown. Calls come from the whole dose curve; as a rule, active = well fitted curve in the direction sought with a large enough effect; inconclusive = small, poorly fitted or top-dose-only effect, or another doubt; inactive = no such curve, though single readings can be large; an effect the other way counts as inactive or inconclusive.

SMILES | NPC1 prom act | KinaseGlo FLuc | ELG1 genotoxic | FLuc modulator | Rab9 promoter act | SMN2 splice enh
COc1ccccc1OCC(=O)Nc1ccccc1C(=O)Nc1cccc(C(=O)O)c1 | . | / | . | ? | . | /
CCn1c2c(c(=O)n3ncc(C(=O)Nc4ccc(C(=O)OC)cc4)c13)CN(Cc1ccc(OC)cc1)CC2 | / | / | / | . | / | /
O=C(/C=C/c1cccc([N+](=O)[O-])c1)c1ccccc1 | / | . | / | / | / | .
COc1cc(NC(=O)CC2C(=O)N(c3ccc(Cl)cc3)C(=O)N2Cc2cccs2)cc(OC)c1 (stereo not given) | / | / | / | . | / | /
O=C(NNC1=NS(=O)(=O)c2ccccc21)c1ccccc1Cl | . | . | . | 17µM | . | /
Cc1ccc(-c2c(CN3CCN(c4cccc(C(F)(F)F)c4)CC3)csc2C)cc1 | / | / | / | . | / | /
N#C/C(=C\c1cccs1)C(=O)N1CCOCC1 | . | / | . | . | . | /
C/C(=N\NC(=O)c1sccc1C)c1ccncc1 | ? | / | 10.3µM | 16.9µM | 3.16µM | /
Cc1ccc(Cl)cc1NC(=O)C1CCN(c2nc3ccccc3n3cccc23)CC1 | / | / | / | . | / | /
O=C(Nc1ccc2c(c1)CCC2)c1cccs1 | 2µM | . | ? | 6.7µM | 1.6µM | /
CC(C)c1ccc(OCC(=O)Nc2ccc(OC(F)(F)F)cc2)cc1 | . | / | . | . | . | /
COc1cc(OC)cc(C(=O)Nc2cccc(C(C)=O)c2)c1 | . | ? | ? | ? | . | .
COc1ccccc1/C=C/C(=O)Nc1cccc(S(=O)(=O)NC2=NCCCCC2)c1 | . | . | . | 19µM | . | .
COc1cc(/C=C2/CCc3ccccc3C2=O)cc(OC)c1OC | . | . | . | ? | . | .
COc1ccc(C(=O)Nc2ccc(N3CCN(c4ccc(OC)cc4)CC3)c(C#N)c2)cc1 | . | . | . | . | . | 10µM
Cc1nc2sc(-c3ccccc3)cc2c(=O)[nH]1 | 0.631µM | ? | 0.581µM | 1.35µM | 0.501µM | 12.6µM
O=C(CCn1c(=O)c2cccn2c2cccnc21)N1CCN(c2ccccc2F)CC1 | / | / | / | . | / | /
COc1ccc(N2C(=O)CS(=O)(=O)C23C(=O)N(Cc2ccccc2F)c2ccccc23)cc1Cl (stereo not given) | / | / | / | . | / | /
O=Nc1ccc(NOC(=O)c2ccc(Br)cc2)cc1 | . | . | . | 0.076µM | . | .
CCCc1cc(=O)oc2cc(OCC(=O)Nc3cc(C)on3)ccc12 | . | . | . | . | . | .
COc1ccc(N=CC2=C(O)CC(C)(C)CC2=O)cc1 | . | . | ? | 19µM | . | .
CCC(C(=O)Nc1ccccc1OC)n1nc(C)c2sc3ccccc3c2c1=O (stereo not given) | / | / | / | . | / | /
O=C(OCc1cc([N+](=O)[O-])cc2c1OCOC2)c1ccc2ccccc2n1 | . | . | . | . | . | .
COc1ccc(CNC(=O)Cn2nc(C(F)(F)F)c3c2CCC3)cc1 | . | . | . | . | . | 11.2µM
Cc1c(C)c2ccc(OCC(=O)c3ccccc3)cc2oc1=O | 2.2µM | / | ? | ? | 3.5µM | /
SMILES | NPC1 prom act | KinaseGlo FLuc | ELG1 genotoxic | FLuc modulator | Rab9 promoter act | SMN2 splice enh
COc1ccc(NC(=O)CCCc2nc(-c3ccco3)no2)c(OC)c1 | / | / | / | . | / | /
N#C/C(=C/c1cn(CC(=O)O)c2ccccc12)C(=O)Nc1ccccc1 | . | . | . | 15.1µM | . | /
CCOC(=O)N1CCN(c2nc(-c3ccc(F)cc3)cs2)CC1 | . | . | ? | 19µM | . | ?
Cc1ccc(-n2c(=O)[nH]c3ncccc3c2=O)cc1 | . | . | . | . | . | /
Cc1nc(SCC(=O)Nc2ccc(OCc3ccccc3)cc2)n[nH]1 | . | . | . | 12µM | ? | /
Cc1cc(C)c(NC(=O)Cn2c(=O)n(-c3cccc(C(F)(F)F)c3)c(=O)c3c(C)c(C)sc32)c(C)c1 | / | / | / | . | / | .
CCOC(=O)c1sc(-n2[nH]c(C)cc2=O)nc1C | . | . | . | 15µM | . | .
COC(=O)NC(c1ccccc1)c1c[nH]c2ccccc12 (stereo not given) | / | . | / | / | / | .
COc1ccc(-c2nnc(SCc3c(C)noc3C)o2)cc1 | . | . | . | 19µM | . | .
N/C(=N\OC(=O)COc1ccccc1Cl)c1ccccn1 | 3.2µM | . | 9.2µM | 4.8µM | 2.5µM | 13µM
Cc1cc(N/N=C/c2ccc(O)c(C)c2O)nc(-c2ccccc2O)n1 | . | . | . | ? | . | .
O=C(O)c1ccccc1NS(=O)(=O)c1ccc(Cl)c(Cl)c1 | / | . | / | / | / | /
Cn1cc(/C=N/Nc2ccccc2)c2ccccc21 | . | . | ? | 13µM | ? | ?
CCOc1cc(/C=N\NC(=O)c2ccc(NC(=O)C(C)(C)C)cc2)ccc1OC(=O)c1ccc(OC)cc1 | . | . | . | . | . | .
CC1(C)O[C@H]2[C@@H](O1)[C@@H](C(=O)Nc1cc(F)ccc1F)O[C@@H]1OC(C)(C)O[C@@H]12 | / | / | / | . | / | .
CS(=O)(=O)Nc1cccc(-c2cncnc2NCc2cccs2)c1 | / | . | / | / | / | .
COc1cccc(NC(=O)Nc2ccccc2C(N)=O)c1 | . | . | . | 21.3µM | . | .
COc1cccc(C(=O)Nc2ccc3c(c2)CCCN3C(=O)c2cccs2)c1OC | . | / | . | 9.5µM | . | /
Cc1oc2ncn(C)c(=O)c2c1C(=O)NCCCN(Cc1ccccc1)C(C)C | / | / | / | . | / | /
CC(=O)Nc1sc2c(c1C#N)CCCCC2 | . | . | . | ? | . | .
CC(C)N(Cc1ccccc1)C(=O)Cn1ncc2c([nH]c3ccccc32)c1=O | / | / | / | . | / | /
CC1CCN(C(=O)Cn2ncc3c4ccccc4n(Cc4ccc(Cl)cc4)c3c2=O)CC1 | / | / | / | . | / | .
Cc1cccc(NCc2nc3ccccc3n2Cc2ccccc2)c1 | . | . | . | 23.9µM | . | .
COc1ccc(OCC(=O)Nc2ccc3c(c2)nc2n3CCSC2)cc1 | . | . | . | ? | . | .
Cc1[nH]nc(Nc2ccc(C(C)C)cc2)c1[N+](=O)[O-] | 3.55µM | / | ? | 9.53µM | 3.55µM | /
SMILES | NPC1 prom act | KinaseGlo FLuc | ELG1 genotoxic | FLuc modulator | Rab9 promoter act | SMN2 splice enh
COc1cc2c(cc1OC)/C(=C/c1ccc(Cl)cc1)C(=O)OC2 | . | . | . | . | . | .
COc1cc(-c2nc(Cn3nnc(C(=O)Nc4cc(C)cc(C)c4)c3C)c(C)o2)cc(OC)c1OC | / | / | / | . | / | .
CCOc1cc(CNc2ccc(N3CCCC3)cc2)cc(Cl)c1OC | . | . | . | 27µM | . | .
COc1ccc(/C=N/NC(=S)SC)cc1OC | . | . | . | 11µM | . | .
COc1cccc(NC(=O)/C=C/c2ccccc2[N+](=O)[O-])c1 | ? | . | ? | 5.4µM | 4µM | 3.2µM
O=C(CC(c1ccco1)S(=O)(=O)c1ccccc1)c1ccccc1 (stereo not given) | . | / | . | 21µM | . | /
O=C(Nc1ccon1)c1csc2ccccc12 | . | . | . | . | . | ?
